Results filed as inconclusive are left out. Active and inactive are the calls of the source. Calls follow the shape of the dose curve; as a rule, active = well fitted cell-killing curve with a large enough effect; inconclusive = small, poorly fitted or top-dose-only effect, or effect the other way; inactive = flat fitted curve, though single readings scatter.
Assays:
Assay in all cases: Primary qHTS to identify gynecologic anti-cancer compounds using libraries of approved drugs and bioactive compounds (AID 1345084); also: nearly all actives have a fitted effect of over 55% in size
Settings in all cases: Gynecologic cancer cell panel viability, ATPlite luminescence, 48 h; series mostly up to 57.5 µM
PA-1 = test system: PA-1
In short: (§1)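 Cell viability after 48 h drug treatment, ATPlite luminescence readout; five doses.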

SKOV3 = test system: SKOV3
In short: as §1

Tov-21-G = test system: Tov-21-G
In short: as §1

Tov112D = test system: Tov112D
In short: as §1
% is scaled to controls: 0 for no effect and ±100 for the full control effect; potency is read from the fitted curve at half-maximal effect.

COC1CC(O[C@H]2CC[C@@]3(C)C(=CC[C@]4(O)C3[C@H](OC(C)=O)[C@@H](OC(=O)c3ccccc3)[C@]3(C)[C@@H](C(C)=O)CC[C@@]34O)C2)OC(C)C1OC1CC(OC)C(OC2CC(OC)C(OC3OC(C)C(OC4OC(CO)C(O)C(O)C4O)C(OC)C3O)C(C)O2)C(C)O1 (some centres undefined)
inactive: activity change, negative = cytotoxicity (PA-1) -5.59% [at 6.55 µM] | activity change, negative = cytotoxicity (SKOV3) 11% [at 6.55 µM] | activity change, negative = cytotoxicity (Tov-21-G) -0.609% [at 6.55 µM] | activity change, negative = cytotoxicity (Tov112D) 2.04% [at 6.55 µM]

CC1CCC2(C=O)C(CO)=CCCC2C1(C)CC(=O)O (centres undefined)
inactive: Potency (PA-1) | Potency (SKOV3) | Potency (Tov-21-G) | Potency (Tov112D)

COc1ccc2cc(C(C)C(=O)Oc3ccc(C(N)=S)cc3)ccc2c1 (centres undefined)
inactive: Potency (PA-1) | Potency (SKOV3) | Potency (Tov-21-G) | Potency (Tov112D)

c1cc(OCCCN2CCCCC2)ccc1CN1CCCCC1
inactive: Potency (PA-1) | Potency (SKOV3) | Potency (Tov-21-G) | Potency (Tov112D)

C[C@@H]1CC[C@@]2(OC1)O[C@H]1C[C@H]3[C@@H]4CC=C5C[C@@H](O)CC[C@]5(C)[C@H]4CC[C@]3(C)[C@H]1[C@@H]2C
inactive: Potency (PA-1) | Potency (SKOV3) | Potency (Tov-21-G) | Potency (Tov112D)

CC1(C)CCC2(C(=O)OC3OC(CO)C(O)C(O)C3O)CCC3(C)C(=CCC4C5(C)CCC(OC6OC(C(=O)O)C(OC7OC(CO)C(O)C(O)C7O)C(OC7OC(CO)C(O)C(O)C7O)C6O)C(C)(C)C5CCC43C)C2C1 (centres undefined)
inactive: activity change, negative = cytotoxicity (PA-1) 16.1% [at 11.6 µM] | activity change, negative = cytotoxicity (SKOV3) 13.2% [at 11.6 µM] | activity change, negative = cytotoxicity (Tov-21-G) 1.15% [at 11.6 µM] | activity change, negative = cytotoxicity (Tov112D) 6% [at 11.6 µM]

C=C1OC2CC(C(=O)O)C=CC2NC1=O (centres undefined)
inactive: Potency (PA-1) | Potency (SKOV3) | Potency (Tov-21-G) | Potency (Tov112D)

CC1(C)CCC2(C(=O)OC3OCC(O)C(O)C3O)CCC3(C)C(=CCC4C5(C)CC(O)C(OC6OC(COC7OCC(O)C(O)C7O)C(O)C(O)C6O)C(C)(C)C5CCC43C)C2C1 (centres undefined)
inactive: activity change, negative = cytotoxicity (PA-1) 14.1% [at 11.6 µM] | activity change, negative = cytotoxicity (SKOV3) 12.7% [at 11.6 µM] | activity change, negative = cytotoxicity (Tov-21-G) 8.15% [at 11.6 µM] | activity change, negative = cytotoxicity (Tov112D) 7.12% [at 11.6 µM]

CC(C)=CCC[C@](C)(O[C@@H]1O[C@H](CO)[C@@H](O)[C@H](O)[C@H]1O)[C@H]1CC[C@]2(C)[C@@H]1[C@H](O)CC1[C@@]3(C)CC[C@H](O)C(C)(C)C3[C@@H](O[C@@H]3O[C@H](CO)[C@@H](O)[C@H](O)[C@H]3O[C@@H]3OC[C@@H](O)[C@H](O)[C@H]3O)C[C@]12C (some centres undefined)
inactive: activity change, negative = cytotoxicity (PA-1) 2.46% [at 11.6 µM] | activity change, negative = cytotoxicity (SKOV3) -3.65% [at 11.6 µM] | activity change, negative = cytotoxicity (Tov-21-G) -2.34% [at 11.6 µM] | activity change, negative = cytotoxicity (Tov112D) -2.93% [at 11.6 µM]

COc1cc(O)cc(C)c1C(=O)OC1C(CO)OC(OC2C(O)C(O)C(O)C(O)C2O)C(O)C1O (centres undefined)
inactive: Potency (PA-1) | Potency (SKOV3) | Potency (Tov-21-G) | Potency (Tov112D)

C=C[C@H]1C(O[C@@H]2O[C@H](CO)[C@@H](O)[C@H](O)[C@H]2O)OC=C2C(=O)N3CCc4c([nH]c5ccccc45)C3CC21 (some centres undefined)
inactive: Potency (PA-1) | Potency (SKOV3) | Potency (Tov-21-G) | Potency (Tov112D)

Cc1[nH]c2ccccc2c1CCNC(=O)c1ccccc1F
inactive: Potency (PA-1) | Potency (SKOV3) | Potency (Tov-21-G) | Potency (Tov112D)

CC(O)/C=C/C1OC(=O)CC1Nc1ccc(C(=O)O)cc1 (centres undefined)
inactive: Potency (PA-1) | Potency (SKOV3) | Potency (Tov-21-G) | Potency (Tov112D)

COc1c2ccoc2cc2oc(CO[C@@H]3O[C@H](CO)[C@@H](O)[C@H](O)[C@H]3O)cc(=O)c12
inactive: Potency (PA-1) | Potency (SKOV3) | Potency (Tov-21-G) | Potency (Tov112D)

CC(=O)/C=C/[C@H]1[C@](C)(O)[C@@H](O)[C@H](OC(C)=O)C2C(C)(C)CCC[C@@]21C (some centres undefined)
inactive: Potency (PA-1) | Potency (SKOV3) | Potency (Tov-21-G) | Potency (Tov112D)

C[C@@H]1O[C@@H](O[C@@H]2[C@@H](O[C@@H]3O[C@@H](C)[C@H](O[C@@H]4OC[C@H](O)[C@H](O[C@@H]5OC[C@@H](O)[C@H](O)[C@H]5O)[C@H]4O)[C@@H](O[C@@H]4OC[C@](O)(CO)[C@H]4O)[C@H]3O)[C@H](OC(=O)[C@]34CCC(C)(C)C[C@H]3C3=CCC5[C@@]6(C)C[C@H](O)[C@H](O[C@@H]7O[C@H](CO[C@@H]8OC[C@H](O)[C@H](O)[C@H]8O)[C@@H](O)[C@H](O)[C@H]7O)C(C)(C)C6CC[C@@]5(C)[C@]3(C)C[C@H]4O)OC[C@H]2O)[C@H](O)[C@H](O)[C@H]1O (some centres undefined)
inactive: activity change, negative = cytotoxicity (PA-1) 18.2% [at 6.55 µM] | activity change, negative = cytotoxicity (SKOV3) 4.47% [at 6.55 µM] | activity change, negative = cytotoxicity (Tov-21-G) -2.27% [at 6.55 µM] | activity change, negative = cytotoxicity (Tov112D) 7.07% [at 6.55 µM]

CC(=O)C1=CCC2C3CCC4CC(O[C@@H]5O[C@H](CO)[C@@H](O[C@@H]6O[C@@H](C)[C@H](O)[C@@H](O)[C@H]6O)[C@H](O)[C@H]5O[C@@H]5O[C@H](CO)[C@@H](O)[C@H](O)[C@H]5O)CCC4(C)C3CCC12C (some centres undefined)
inactive: Potency (PA-1) | Potency (SKOV3) | Potency (Tov-21-G) | Potency (Tov112D)

COC(=O)CC(C)(O)CC(=O)OCc1ccc(O[C@@H]2O[C@H](CO)[C@@H](O)[C@H](O)[C@H]2O)cc1 (some centres undefined)
inactive: Potency (PA-1) | Potency (SKOV3) | Potency (Tov-21-G) | Potency (Tov112D)

O=C(Nc1ccc(S(=O)(=O)Nc2nccs2)cc1)C(c1ccccc1)c1ccccc1
inactive: Potency (PA-1) | Potency (SKOV3) | Potency (Tov-21-G) | Potency (Tov112D)

OC[C@H]1O[C@@H](OCCc2ccccc2)[C@H](O[C@@H]2OC[C@](O)(CO)[C@H]2O)[C@@H](O)[C@@H]1O
inactive: Potency (PA-1) | Potency (SKOV3) | Potency (Tov-21-G) | Potency (Tov112D)

CCOCCOC(=O)/C=C/c1ccc(OC)cc1
inactive: Potency (PA-1) | Potency (SKOV3) | Potency (Tov-21-G) | Potency (Tov112D)

CC/C=C\CC1C(=O)C=CC1(CCCCCCCC(=O)O)OC(C)=O (centres undefined)
inactive: Potency (PA-1) | Potency (SKOV3) | Potency (Tov-21-G) | Potency (Tov112D)

O=C1NC(Cc2c[nH]c3ccccc23)C(=O)NC1Cc1c[nH]c2ccccc12 (centres undefined)
inactive: Potency (PA-1) | Potency (SKOV3) | Potency (Tov-21-G) | Potency (Tov112D)

C/C1=C\CCC2=C[C@@H](OC2=O)c2c(C)coc2C1
inactive: Potency (PA-1) | Potency (SKOV3) | Potency (Tov-21-G) | Potency (Tov112D)

CC(=O)NC1C(OC(C)(C)C2CCC3(C)C=C(C4CCC5C4(C)CC(O)C4OC(C(C)(C)O)CCC45C)CCC3O2)OC(CO)C(O)C1O (centres undefined)
inactive: Potency (PA-1) | Potency (SKOV3) | Potency (Tov-21-G) | Potency (Tov112D)

C=C1CCC[C@]2(C)CC[C@@H](C(=C)C(=O)O)[C@H](O)[C@@H]12
inactive: Potency (PA-1) | Potency (SKOV3) | Potency (Tov-21-G) | Potency (Tov112D)

CC(C)[C@H]1CC[C@@]2(O)COC(=O)[C@H]2[C@@H]1/C=C(\CO)C(=O)O
inactive: Potency (PA-1) | Potency (SKOV3) | Potency (Tov-21-G) | Potency (Tov112D)

O=C(/C=C/c1ccc(O)cc1)N[C@@H](Cc1ccc(O)cc1)C(=O)O
inactive: Potency (PA-1) | Potency (SKOV3) | Potency (Tov-21-G) | Potency (Tov112D)

C/C=C(\C)C(=O)OCC1OC(OC2OC(COC(=O)/C(C)=C/C)C(OC3OC(CO)C(OC(=O)/C(C)=C/C)C(OC(=O)/C(C)=C/C)C3O)C(O)C2O)C(O)C(O)C1OC1OC(CO)C(OC(=O)/C(C)=C/C)C(OC(=O)/C(C)=C/C)C1O (centres undefined)
inactive: activity change, negative = cytotoxicity (PA-1) 0.651% [at 11.6 µM] | activity change, negative = cytotoxicity (SKOV3) -11.6% [at 11.6 µM] | activity change, negative = cytotoxicity (Tov-21-G) 9.19% [at 11.6 µM] | activity change, negative = cytotoxicity (Tov112D) -1.35% [at 11.6 µM]

C[C@@H]1CN(Cc2ncccn2)C[C@H]1c1nc2c(cnn2C2CCOCC2)c(=O)[nH]1
inactive: Potency (PA-1) | Potency (SKOV3) | Potency (Tov-21-G) | Potency (Tov112D)

CC1OC(OC2C(O)C(OC3CCC4(C)C(CCC5(C)C4CC=C4C6CC(C)(COC7OC(CO)C(O)C(O)C7O)CC(O)C6(C)CCC45C)C3(C)C)OC(C(=O)O)C2O)C(O)C(O)C1OC1OCC(O)C(O)C1O (centres undefined)
inactive: activity change, negative = cytotoxicity (PA-1) 13.5% [at 11.6 µM] | activity change, negative = cytotoxicity (SKOV3) 37.6% [at 11.6 µM] | activity change, negative = cytotoxicity (Tov-21-G) 6.66% [at 11.6 µM] | activity change, negative = cytotoxicity (Tov112D) 7.29% [at 11.6 µM]

COc1cc(Br)c(S(=O)(=O)Nc2ccc(C(F)(F)F)c(O[C@@H]3CCN(C)C3)c2)cc1OC
inactive: Potency (PA-1) | Potency (SKOV3) | Potency (Tov-21-G) | Potency (Tov112D)

CCOCCn1nc(CC)c2nc(N3CCC(C(=O)O)CC3)nc(Nc3cc(C)ccn3)c21
inactive: Potency (PA-1) | Potency (SKOV3) | Potency (Tov-21-G) | Potency (Tov112D)

CC(C)CCC1(O)C(=O)C(C)(C)C(O[C@@H]2O[C@H](CO)[C@@H](O)[C@H](O)[C@H]2O)C(C)(C)C1O (some centres undefined)
inactive: Potency (PA-1) | Potency (SKOV3) | Potency (Tov-21-G) | Potency (Tov112D)

Cc1cccc(Oc2cnc(=O)[nH]c2)c1
inactive: Potency (PA-1) | Potency (SKOV3) | Potency (Tov-21-G) | Potency (Tov112D)

C=C(CCC1=C(C)[C@H]2[C@H](CC3[C@@H]4CC=C5C[C@@H](O)C[C@@H](O)[C@]5(C)C4[C@H](O)C[C@@]32C)O1)CO[C@@H]1O[C@H](CO)[C@@H](O)[C@H](O)[C@H]1O (some centres undefined)
active: Potency (PA-1) 3160 nM | Potency (SKOV3) 2820 nM | Potency (Tov-21-G) 2510 nM | Potency (Tov112D) 1120 nM

O=C1NC(Cc2ccccc2)C(=O)N2CCCC12 (centres undefined)
inactive: Potency (PA-1) | Potency (SKOV3) | Potency (Tov-21-G) | Potency (Tov112D)

C[C@@H]1CC[C@]2(C(=O)O)CC[C@]3(C)C(=CCC4[C@@]5(C)CC[C@H](O)C(C)(C)C5C(O)C[C@]43C)[C@@H]2[C@]1(C)O (some centres undefined)
inactive: Potency (PA-1) | Potency (SKOV3) | Potency (Tov-21-G) | Potency (Tov112D)

CO[C@H]1C[C@@H]2CC[C@@H](C)[C@@](O)(O2)C(=O)C(=O)N2CCCC[C@H]2C(=O)O[C@H]([C@H](C)C[C@@H]2CC[C@@H](OP(C)(C)=O)[C@H](OC)C2)CC(=O)[C@H](C)/C=C(\C)[C@@H](O)[C@@H](OC)C(=O)[C@H](C)C[C@H](C)/C=C/C=C/C=C/1C
inactive: Potency (PA-1) | Potency (SKOV3) | Potency (Tov-21-G) | Potency (Tov112D)

COC(=O)c1cc(OC)cc(OC)c1C(=O)c1c(OC)cc2c(c1O)C1CCCC(C)(O2)O1 (centres undefined)
inactive: Potency (PA-1) | Potency (SKOV3) | Potency (Tov-21-G) | Potency (Tov112D)

Cc1nc2sc(C(=O)NCc3ccncc3)c(N)c2c(C)c1Cl
inactive: Potency (PA-1) | Potency (SKOV3) | Potency (Tov-21-G) | Potency (Tov112D)
